According to the antibiotic and cytotoxicity screens of Wong et al. (2023):
Hit rate of the full screen: of about 39,000 compounds, about 3,300 (8.5%) were called active. The sample holds actives, similar compounds and a random draw of the others, so the mix is not that of the screen.

The compounds below were run on HepG2 (assay: cytotoxicity call (relative viability < 0.9)). Details: 10 µM.
With CCOc1ccc(S(=O)(=O)[O-])c2cccnc12.[Na+] the cytotoxicity call was “inactive”.
For CN1C(=O)c2cc(NC(=O)C3CCOCC3)ccc2OC[C@H]2O[C@H](CC(=O)NCc3ccccc3F)CC[C@@H]21, the cytotoxicity call was “inactive”.
In the case of C[C@@H]1CCCCO[C@@H](CN(C)Cc2ccc(F)cc2)[C@H](C)CN([C@@H](C)CO)C(=O)c2cc(NC(=O)Nc3ccccc3)ccc2O1, the cytotoxicity call is reported as “inactive”.
With C[C@H]1CCCCO[C@@H](CN(C)C(=O)c2ccccc2)[C@@H](C)CN([C@@H](C)CO)C(=O)c2cc(NC(=O)C3CCCCC3)ccc2O1 the cytotoxicity call was “inactive”.
With C[C@@H]1CN([C@@H](C)CO)C(=O)c2cccc(NC(=O)c3ccncc3)c2O[C@H]1CN(C)S(=O)(=O)c1cccs1 the cytotoxicity call was “inactive”.
In the case of C[C@H](O)C#Cc1cnc2c(c1)C(=O)N([C@@H](C)CO)C[C@H](C)[C@H](CN(C)C(=O)Nc1ccc(C(F)(F)F)cc1)O2, the cytotoxicity call is reported as “inactive”.
In the case of COc1ccc([C@@H]([C@H](Cc2ccccc2)OC(C)=O)N2C[C@@H]3[C@H]([C@@H]2Cc2ccccc2)N(C)O[C@@]3(O)[C@@H](O)c2ccccc2)cc1, the cytotoxicity call is reported as “inactive”.
With C[C@@H]1CN([C@@H](C)CO)C(=O)c2c(c3ccccc3n2C)-c2ccccc2CO[C@H]1CN(C)Cc1ccc(C(F)(F)F)cc1 the cytotoxicity call was “inactive”.
C[C@@H]1CCCCO[C@H](CN(C)Cc2ccc(C(F)(F)F)cc2)[C@H](C)CN([C@@H](C)CO)C(=O)c2cc(NS(=O)(=O)c3ccccc3)ccc2O1 was tested, and the cytotoxicity call was “active”.
With Cn1cnc(S(=O)(=O)N2C[C@@H](O)COC[C@H]3O[C@H](CC(=O)NCc4cc(F)cc(F)c4)CC[C@@H]32)c1 the cytotoxicity call was “inactive”.
With NCC(=O)Nc1ccc(Br)cc1 the cytotoxicity call was “inactive”.
Cc1ccc(S(=O)(=O)Nc2ccc3c(c2)CC(=O)N([C@H](C)CO)C[C@H](C)[C@@H](CN(C)S(=O)(=O)c2cccs2)O3)cc1 was tested, and the cytotoxicity call was “inactive”.
For C[C@H](CO)N1C[C@H](C)[C@@H](CN(C)C(=O)Nc2cccc3ccccc23)Oc2ccc(NC(=O)Nc3ccccc3)cc2C1=O, the cytotoxicity call was “inactive”.
For COCC(=O)Nc1ccc2c(c1)[C@@H]1C[C@H](CC(=O)N3CCOCC3)O[C@H](CO)[C@@H]1O2, the cytotoxicity call was “inactive”.
For CO[C@@H](CCO)[C@@H](O)c1ccc(O)c(F)c1, the cytotoxicity call was “inactive”.
With COCC(=O)Nc1ccc2c(c1)C(=O)N(C)C[C@H](OC)[C@H](C)CN(Cc1cccc(F)c1)[C@H](C)CO2 the cytotoxicity call was “inactive”.
With COc1ccc(S(=O)(=O)Nc2ccc3c(c2)C(=O)N([C@H](C)CO)C[C@H](C)[C@H](CN(C)C(=O)c2ccccc2)OCCCC[C@H](C)O3)cc1 the cytotoxicity call was “inactive”.
In the case of Cc1noc(C)c1S(=O)(=O)Nc1cccc2c1O[C@H](CN(C)Cc1ccc(C(=O)O)cc1)[C@H](C)CN([C@@H](C)CO)C2=O, the cytotoxicity call is reported as “inactive”.
C[C@@H]1CN([C@@H](C)CO)C(=O)c2cc(NC(=O)Cn3cnnn3)ccc2O[C@@H]1CN(C)S(C)(=O)=O was tested, and the cytotoxicity call was “inactive”.
In the case of Cc1ccc(S(=O)(=O)N[C@H](C(=O)NCCn2cc(-c3cccc(/C=C/C(=O)NO)c3)nn2)C(C)C)cc1, the cytotoxicity call is reported as “inactive”.
With Cc1ccc(S(=O)(=O)Nc2ccc3c(c2)C(=O)N([C@H](C)CO)C[C@H](C)[C@H](CN(C)Cc2ccc(C(F)(F)F)cc2)OCCCC[C@H](C)O3)cc1 the cytotoxicity call was “inactive”.
With O=c1[nH]c2ccc(F)cc2nc1O the cytotoxicity call was “inactive”.
With CO[C@H]1CN(C)C(=O)c2ccc(NC(=O)Nc3ccccc3F)cc2OC[C@H](C)N(Cc2ccccc2C(=O)O)C[C@@H]1C the cytotoxicity call was “inactive”.
In the case of C[C@@H]1CCCCO[C@@H](CN(C)Cc2ccc(Cl)c(Cl)c2)[C@H](C)CN([C@@H](C)CO)C(=O)c2cc(NC(=O)Cc3ccccc3)ccc2O1, the cytotoxicity call is reported as “active”.
For C[C@@H]1CCCCO[C@H](CN(C)S(=O)(=O)c2ccc(F)cc2)[C@@H](C)CN([C@H](C)CO)C(=O)c2cc(NC(=O)c3ccccc3)ccc2O1, the cytotoxicity call was “inactive”.
O=C(Cn1cnnn1)NC1C(=O)N2C(C(=O)O)=C(CSc3nncs3)CSC12 (configuration not stated) was tested, and the cytotoxicity call was “inactive”.
In the case of C[C@@H]1CN([C@H](C)CO)C(=O)Cc2cc(NC(=O)Nc3cccc4ccccc34)ccc2O[C@@H]1CN(C)Cc1ccc(Cl)c(Cl)c1, the cytotoxicity call is reported as “active”.
For C#CCN1C(=O)N(C(=O)c2ccccc2)[C@@]2(COCc3ccc(OC)cc3)Oc3ccccc3[C@@H]1[C@H]2CO[Si](C)(C)C(C)(C)C, the cytotoxicity call was “inactive”.
In the case of C[C@@H]1CCCCO[C@@H](CN(C)C(=O)Nc2cccc3ccccc23)[C@@H](C)CN([C@H](C)CO)C(=O)c2cc(NS(=O)(=O)c3ccc(F)cc3)ccc2O1, the cytotoxicity call is reported as “inactive”.
For C[C@@H]1CN([C@H](C)CO)C(=O)c2cc(NC(=O)C3CCCCC3)ccc2O[C@@H](C)CCCCO[C@H]1CN(C)Cc1ccc(C(F)(F)F)cc1, the cytotoxicity call was “inactive”.
In the case of COc1ccc(NC(=O)Nc2ccc3c(c2)C(=O)N([C@H](C)CO)C[C@H](C)[C@@H](CN(C)Cc2ccc(C(F)(F)F)cc2)O3)cc1, the cytotoxicity call is reported as “inactive”.
C[C@@H]1CN([C@H](C)CO)C(=O)c2cc(NC(=O)CCCCCC(=O)Nc3ccccc3N)ccc2O[C@@H]1CN(C)Cc1ccc(C(F)(F)F)cc1 was tested, and the cytotoxicity call was “inactive”.
For COc1cc(CO)cc(I)c1O[C@H]1C=C(C(=O)NCCO)C[C@@H](NC[C@@H]2CCCO2)[C@@H]1O, the cytotoxicity call was “inactive”.
In the case of Cc1ccccc1/C=C(\C#N)c1nc(-c2ccccc2)cs1, the cytotoxicity call is reported as “active”.
For COc1ccc2cc1Oc1ccc(cc1)C[C@H]1c3c(cc4c(c3Oc3cc5c(cc3OC)CCN(C)[C@@H]5C2)OCO4)CCN1C, the cytotoxicity call was “inactive”.
With C[C@@H](Oc1ccccc1)c1ccn[nH]1 the cytotoxicity call was “inactive”.
For C[C@@H]1CN([C@H](C)CO)C(=O)Cc2cc(NC(=O)Nc3ccc(C(F)(F)F)cc3)ccc2O[C@H]1CN(C)Cc1ccc(C(=O)O)cc1, the cytotoxicity call was “inactive”.
With CC(C)NC(=O)N(C)C[C@@H]1Oc2c(NC(=O)Nc3ccc4c(c3)OCO4)cccc2C(=O)N([C@@H](C)CO)C[C@H]1C the cytotoxicity call was “active”.
In the case of COc1ccc(CN(C)C[C@@H]2OCCCC[C@@H](C)Oc3ccc(NC(=O)Nc4ccc(F)cc4)cc3C(=O)N([C@@H](C)CO)C[C@H]2C)cc1, the cytotoxicity call is reported as “active”.
With O=C(NCCCO)C(=O)NC[C@H]1COc2ccccc2O1 the cytotoxicity call was “inactive”.
In the case of C[C@@H]1CN([C@H](C)CO)C(=O)c2cccc(NS(C)(=O)=O)c2O[C@@H]1CN(C)S(=O)(=O)c1cccs1, the cytotoxicity call is reported as “inactive”.
With COc1ccc(CN(C)C[C@@H]2OCCCC[C@H](C)Oc3ccc(NC(=O)Nc4ccc(OC)cc4)cc3C(=O)N([C@H](C)CO)C[C@H]2C)cc1 the cytotoxicity call was “inactive”.
In the case of COCc1cn(CC[C@H]2CC[C@@H](NC(=O)CCN3CCCCC3)[C@H](CO)O2)nn1, the cytotoxicity call is reported as “inactive”.
For CNC(=O)C[C@@H]1CC[C@@H]2[C@H](COC[C@@H](O)CN2C(=O)c2ccc3c(c2)OCO3)O1, the cytotoxicity call was “inactive”.
COc1ccc(C(=O)C=Cc2ccccc2)cc1 was tested, and the cytotoxicity call was “active”.
For C[C@H]1CN([C@@H](C)CO)S(=O)(=O)c2ccc(-c3cccnc3)cc2O[C@@H]1CN(C)C(=O)NC1CCCC1, the cytotoxicity call was “inactive”.
In the case of CC(C)NC(=O)N(C)C[C@H]1OCCCC[C@H](C)Oc2ccc(NC(=O)Nc3ccccc3)cc2C(=O)N([C@H](C)CO)C[C@@H]1C, the cytotoxicity call is reported as “inactive”.
For COc1ccc(NC(=O)Nc2ccc3c(c2)CC(=O)N([C@@H](C)CO)C[C@H](C)[C@@H](CN(C)C(=O)Nc2ccc(C(F)(F)F)cc2)O3)cc1, the cytotoxicity call was “inactive”.
In the case of O=C(O)CCC(=O)NCc1cccnc1, the cytotoxicity call is reported as “inactive”.
With C[C@H]1CN([C@@H](C)CO)C(=O)Cc2cc(NS(=O)(=O)c3ccccc3)ccc2O[C@H]1CN(C)Cc1ccc(-c2ccccc2)cc1 the cytotoxicity call was “active”.
C[C@H]1CN([C@@H](C)CO)C(=O)c2cccc(NC(=O)Nc3ccc(F)cc3)c2O[C@@H]1CN(C)Cc1ccc(Cl)c(Cl)c1 was tested, and the cytotoxicity call was “inactive”.
For C[C@H](CO)N1C[C@H](C)[C@H](CN(C)C(=O)Nc2ccc(C(F)(F)F)cc2)Oc2c(NC(=O)Nc3ccc(C(F)(F)F)cc3)cccc2C1=O, the cytotoxicity call was “active”.
In the case of C[C@@H]1CN([C@@H](C)CO)C(=O)c2cccc(NC(=O)Nc3ccc4c(c3)OCO4)c2O[C@H]1CN(C)Cc1ccc(Oc2ccccc2)cc1, the cytotoxicity call is reported as “inactive”.
O=C(N[C@@H](c1ccc(-c2ccccc2)cc1)c1cnccn1)C1CCN(CCOc2ccc(F)cc2)CC1 was tested, and the cytotoxicity call was “active”.
With C[C@@H]1CN([C@@H](C)CO)C(=O)c2cc(Br)cnc2O[C@H]1CN(C)C(=O)CCN1CCCCC1 the cytotoxicity call was “inactive”.
In the case of C[C@@H]1CCCCO[C@H](CN(C)C(=O)c2ccncc2)[C@H](C)CN([C@H](C)CO)C(=O)c2cc(NS(C)(=O)=O)ccc2O1, the cytotoxicity call is reported as “inactive”.
c1cc([C@@H]2CNCCN2)[nH]n1 was tested, and the cytotoxicity call was “inactive”.
For CSc1ncc(C(=O)NN)n1C, the cytotoxicity call was “inactive”.
With C[C@@H]1CN([C@@H](C)CO)S(=O)(=O)c2ccc(C#Cc3ccncc3)cc2O[C@@H]1CN(C)C(=O)C1CCOCC1 the cytotoxicity call was “active”.
In the case of Cc1ccc(S(=O)(=O)N(C)C[C@@H]2Oc3ncc(C#CCC(C)C)cc3C(=O)N([C@H](C)CO)C[C@@H]2C)cc1, the cytotoxicity call is reported as “inactive”.
In the case of Cc1nnc(N2CCC[C@]3(CN(C(=O)CO)CCO3)C2)o1, the cytotoxicity call is reported as “inactive”.
Cc1noc(C)c1NC(=O)Nc1cccc2c1O[C@@H](CN(C)S(=O)(=O)c1cn(C)cn1)[C@@H](C)CN([C@@H](C)CO)C2=O was tested, and the cytotoxicity call was “inactive”.
In the case of C[C@@H]1CCCCO[C@@H](CN(C)Cc2ccc3c(c2)OCO3)[C@@H](C)CN([C@@H](C)CO)C(=O)c2cc(NS(=O)(=O)c3ccc(Cl)cc3)ccc2O1, the cytotoxicity call is reported as “active”.
With NC1(Cc2ccc(Cl)cc2)CCN(c2ncnc3[nH]ccc23)CC1 the cytotoxicity call was “active”.
In the case of C[C@@H]1CN([C@H](C)CO)C(=O)c2cc(C#CC3(O)CCCC3)cnc2O[C@@H]1CN(C)S(C)(=O)=O, the cytotoxicity call is reported as “inactive”.
COc1ccc(NC(=O)Nc2ccc3c(c2)C(=O)N([C@H](C)CO)C[C@H](C)[C@@H](CN(C)S(=O)(=O)c2ccc(F)cc2)OCCCC[C@@H](C)O3)cc1 was tested, and the cytotoxicity call was “inactive”.
For COc1ccc(NC(=O)Nc2cccc3c2O[C@H](CN(C)C(=O)Nc2cccc4ccccc24)[C@@H](C)CN([C@@H](C)CO)C3=O)cc1, the cytotoxicity call was “inactive”.
